Assay in all cases: NCI-60 one-dose screen, 48 h (100 = growth as untreated, 0 = no growth, -100 = all killed)
Conditions in all cases: 10 µM unless noted

The test system of experiment [1] is SR leukemia.
The test system of experiment [2] is RPMI-8226 leukemia.
In experiment [3] the test system is OVCAR-8 ovarian.
The test system of experiment [4] is OVCAR-5 ovarian.
For experiment [5], the system named is OVCAR-4 ovarian.
For experiment [6], the system named is SK-OV-3 ovarian.
Experiment [7] has as its system IGROV1 ovarian.
In experiment [8] the test system is OVCAR-3 ovarian.
Experiment [9] deals with NCI/ADR-RES ovarian.

About 83,000 compounds went through this panel and 20% of them were active in at least one assay; those are over-represented in the sample as a whole.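 Testing used 96-well plates and a 48-hour single-concentration exposure. Example: -40 means 40% of the starting cells died.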 Unmarked numbers belong to inactive results. The source made the active and inactive calls. How the source made its calls: active means growth percent below 10; inactive means the rest.

Regarding `C[C@@H](Oc1cc(-c2cnn(C3CCNCC3)c2)cnc1N)c1c(Cl)ccc(F)c1Cl`, the growth in experiment [1] is -35.7% (active); in [2] it was -43.3% (active); in experiment [3], -27.5% (active); in experiment [4], -28.7% (active); in experiment [5], -23.9% (active); in experiment [6], -39.4% (active). Also, the growth in experiment [7] was -24.5% (active); in experiment [8], 6.67% (active); in experiment [9] it was 2.26% (active).

For `COc1ncc(-c2ccc3nccc(-c4ccnnc4)c3c2)cc1NS(=O)(=O)c1ccc(F)cc1F`, the growth in [1] is -16.9% (active); in experiment [2], -35.4% (active); in experiment [3], -17% (active); in [4] it was 7.97% (active); in [5], -8.87% (active); in experiment [6], -52.1% (active). Also, the growth in [7] is -24.1% (active); in experiment [8], -58% (active); in [9], -20% (active).

Turning to `CN1[C@@H]2CC[C@H]1/C(=C\c1ccccc1)C1=C2[C@@H](c2ccccc2)C(C#N)=C(N)O1`, the growth in experiment [1] was 61.8%; in experiment [2], 55.5%; in experiment [3], 84.3%; in [4] it was 84.9%; in [5], 73.9%; in experiment [6], 84.4%. The values for the growth in experiment [7], in experiment [8] and in experiment [9] were 93.8%, 97.2% and 90.2%, respectively.

Take `CS(=O)(=O)N1CCN(Cc2cc3nc(-c4cccc5[nH]ncc45)nc(N4CCOCC4)c3s2)CC1`: the growth in [1] was 18.6%; in experiment [2], 25%; in experiment [3], 27%; in experiment [4] it was 20.5%; in experiment [5] it was 47.8%; in experiment [6] it was -18.4% (active). Besides, the figures for the growth in experiment [7], in experiment [8] and in [9] were -28.4% (active), 14.5% and 32.1%, respectively.

On to `CNC(=O)c1cc(Oc2ccc(NC(=O)Nc3ccc(Cl)c(C(F)(F)F)c3)c(F)c2)ccn1`, for which the growth in [1] is -32.6% (active); in experiment [2], -34% (active); in experiment [3] it was -1.84% (active); in [4], 3.12% (active); in experiment [5], 8.63% (active); in [6] it was -16.7% (active). Further, the growth in experiment [7] was -20.8% (active); in [8] it was 0.719% (active); in experiment [9] it was -14.3% (active).

Take `Clc1nc(Cl)c2ncn(CC#CCn3cnc4c(Cl)nc(Cl)nc43)c2n1`: the growth in [1] is -52.6% (active); in [2], -56.6% (active); in experiment [3], -34.8% (active); in [4] it was -2.99% (active); in experiment [5], -70.8% (active); in experiment [6], 87.5%. In addition, the growth in experiment [7] was -75.4% (active); in experiment [8], -90.9% (active); in [9], 59.8%.

For the compound `CS(=O)(=O)N1CCc2c(-c3cnc(N)nc3)nc(N3CCOCC3)nc21`, the growth in experiment [1] is 6.13% (active); in [2] it was 18.1%; in experiment [3], 6.31% (active); in experiment [4], 4.76% (active); in experiment [5], -5.74% (active); in [6], -40.6% (active). Also, the growth was -38.1% (active) in experiment [7], 9.64% (active) in [8] and 12.9% in [9].

In the case of `CC(C)(C)c1cnc(CSc2cnc(NC(=O)C3CCNCC3)s2)o1`, the growth is 0.401% (active) in experiment [1]; -8.04% (active) in experiment [2]; 5.71% (active) in experiment [3]; 14.9% in [4]; 9.94% (active) in experiment [5]; 6.31% (active) in experiment [6]. For the same compound, the figures for the growth in [7], in [8] and in experiment [9] were 9.86% (active), 20.2% and 53%, respectively.

Consider `COC(=O)N[C@@H](C)CNc1nccc(-c2cn(C(C)C)nc2-c2cc(Cl)cc(NS(C)(=O)=O)c2F)n1`, for which the growth in [1] was 51.7%; in experiment [2], 113%; in experiment [3], 72.5%; in experiment [4] it was 42.9%; in [5], 71.4%; in [6] it was 22.8%. The values for the growth in [7], in experiment [8] and in experiment [9] were 42.2%, 87% and 96.8%, respectively.

With `O=C(NOCCO)c1ccc2cncn2c1Nc1ccc(I)cc1F`, the growth is 56.9% in [1]; 72.8% in experiment [2]; 58.6% in experiment [3]; 19.3% in experiment [4]; 70.8% in experiment [5]; 49% in experiment [6]. Besides, the values for the growth in [7], in experiment [8] and in experiment [9] were 26.2%, 102% and 71.8%, respectively.

On to `C=CC(=O)N1CCC[C@@H](n2nc(-c3ccc(Oc4ccccc4)cc3)c3c(N)ncnc32)C1`, for which the growth was 50.3% in experiment [1]; 42.1% in [2]; 40.1% in experiment [3]; 81.7% in [4]; 60.6% in [5]; -2.8% (active) in experiment [6]. The growth in [7] is 7.56% (active); in experiment [8] it was 66.3%; in [9], 46.4%.

`CCN(CCCOc1ccc2c(Nc3cc(CC(=O)Nc4cccc(F)c4)[nH]n3)ncnc2c1)CCOP(=O)(O)O`: the growth is 36.3% in [1]; 91.5% in experiment [2]; 70.2% in experiment [3]; 59.3% in experiment [4]; 79.9% in experiment [5]; 77.1% in experiment [6]. The growth was 62.4% in [7], 78.2% in experiment [8] and 98.3% in experiment [9].

In the case of `Cc1ncc(-c2ccnc(Nc3ccc(S(C)(=O)=O)cc3)n2)n1C(C)C`, the growth in [1] was -18.3% (active); in experiment [2], -0.427% (active); in experiment [3], 6.22% (active); in experiment [4], -0.123% (active); in experiment [5] it was 3.33% (active); in [6] it was 11.6%. Besides, the growth in [7] was -10.8% (active); in experiment [8] it was 8.42% (active); in [9] it was 1.79% (active).

Consider `COc1ccc(C2OC(c3cc(-c4cc5ccccc5o4)nn3-c3ccccc3)=NN2C(C)=O)cc1` (stereo unspecified), for which the growth is 93.1% in [1]; 101% in [2]; 99.5% in [3]; 94% in [4]; 96.3% in [5]; 103% in [6]. The growth was 89.4% in experiment [7], 95.3% in experiment [8] and 92.2% in experiment [9].

Source of the values: PubChem BioAssay (NCI).
